Laboratory results from the supplement of paper PMC4206461.
A number with no mark means an inactive call.

Legend:
[1] = test system: Pseudomonas aeruginosa PA14 dppA1-A5 penta mutant + pBBR5.DppA1 (PA14_58350); assay: respiration area under curve with compound as sole nitrogen source, 24 h (OmniLog AUC (arbitrary units)); higher = more respiration / better utilisation as nitrogen source, active = 2000 or more
Protocol: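 Biolog Phenotype MicroArray plates PM6-PM8: each di/tripeptide is the sole nitrogen source. Tetrazolium reduction was read in the OmniLog for 24 h at 37°C and summarised as area under the respiration curve (arbitrary units). Values below 2000 count as no respiration. Strain is the SBP penta mutant complemented with DppA1 on a plasmid under its native promoter. Lys/His/Cys peptides are excluded.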

[2] = test system: Pseudomonas aeruginosa PA14 wild type; assay: as above
Protocol: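 Biolog Phenotype MicroArray plates PM6-PM8: each di/tripeptide is the sole nitrogen source (IF-0 medium with succinate/ferric citrate and dye mix A). Tetrazolium reduction was read in the OmniLog every 15 min for 24 h at 37°C and summarised as area under the respiration curve (arbitrary units). The paper counts values below 2000 as no respiration and above 8000 as solid respiration. Replicate datasets are averaged.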

[3] = test system: Pseudomonas aeruginosa PA14 dppBCDF deletion mutant; assay: respiration area under curve with compound as sole nitrogen source, 24 h (OmniLog AUC (arbitrary units)); higher = more respiration / better utilisation as nitrogen source, active = 2000 or more; extreme values may be limits of the assay
Protocol: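 Biolog Phenotype MicroArray plates PM6-PM8: each di/tripeptide is the sole nitrogen source. Tetrazolium reduction was read in the OmniLog every 15 min for 24 h at 37°C and summarised as area under the respiration curve (arbitrary units). Values below 2000 count as no respiration. Strain is the dipeptide ABC transporter deletion mutant.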

Compound	respiration area under curve [1]	respiration area under curve [2]	respiration area under curve [3]
CC[C@H](C)[C@H](N)C(=O)N[C@@H](Cc1c[nH]c2ccccc12)C(=O)O (plate: PM6)	287	1090	76.8
C[C@@H](O)[C@H](N)C(=O)N[C@@H](CCC(N)=O)C(=O)O (plate: PM8)	10400 (active)	–	454
C[C@H](NC(=O)CCN)C(=O)O (plate: PM8)	4280 (active)	6440 (active)	0
CC(C)C[C@H](NC(=O)[C@@H]1CCCN1)C(=O)O (plate: PM7)	5560 (active)	7810 (active)	626
CSCC[C@H](N)C(=O)NCC(=O)O (plate: PM7)	3910 (active)	–	33.2
C[C@H](N)C(=O)N[C@@H](C)C(=O)O (plate: PM6)	7210 (active)	8430 (active)	6250 (active)
NCC(=O)N1CCC[C@H]1C(=O)O (plate: PM6)	7310 (active)	9130 (active)	0
N[C@@H](CO)C(=O)N[C@@H](CO)C(=O)O (plate: PM7)	–	8860 (active)	988
CC(C)C[C@H](NC(=O)CN)C(=O)O (plate: PM6)	969	–	0
CC(C)C[C@H](N)C(=O)N[C@@H](CC(N)=O)C(=O)O (plate: PM8)	11100 (active)	–	10700 (active)
O=C(O)[C@H](Cc1ccc(O)cc1)NC(=O)[C@@H]1CCCN1 (plate: PM7)	11800 (active)	12200 (active)	8430 (active)
C[C@H](N)C(=O)N[C@H](C(=O)O)[C@@H](C)O (plate: PM6)	4830 (active)	6750 (active)	1650
C[C@@H](O)[C@H](N)C(=O)N1CCC[C@H]1C(=O)O (plate: PM7)	10700 (active)	–	0
C[C@@H](N)C(=O)NCC(=O)O (plate: PM8)	5420 (active)	6030 (active)	0
NCC(=O)N[C@@H](Cc1ccccc1)C(=O)N[C@@H](Cc1ccccc1)C(=O)O (plate: PM8)	5190 (active)	8980 (active)	1840
C[C@H](NC(=O)[C@@H](N)Cc1ccc(O)cc1)C(=O)O (plate: PM7)	10300 (active)	–	8840 (active)
CC(C)[C@H](N)C(=O)N[C@@H](CCC(=O)O)C(=O)O (plate: PM8)	2880 (active)	5380 (active)	0
NC(N)=NCCC[C@H](N)C(=O)N[C@@H](CC(=O)O)C(=O)O (plate: PM6)	7970 (active)	9430 (active)	7880 (active)
CSCC[C@H](N)C(=O)N[C@@H](Cc1c[nH]c2ccccc12)C(=O)O (plate: PM7)	2980 (active)	–	2520 (active)
NC(=O)CC[C@H](N)C(=O)N[C@@H](CCC(=O)O)C(=O)O (plate: PM8)	7630 (active)	–	3750 (active)
CC(C)C[C@@H](N)C(=O)N[C@@H](Cc1ccc(O)cc1)C(=O)O (plate: PM8)	21.2	36.8	0
CC(C)[C@H](NC(=O)[C@@H](N)Cc1c[nH]c2ccccc12)C(=O)O (plate: PM8)	1060	3080 (active)	0
C[C@H](NC(=O)CNC(=O)CN)C(=O)O (plate: PM8)	4350 (active)	11300 (active)	102

Compound	respiration area under curve [1]	respiration area under curve [2]	respiration area under curve [3]
NCC(=O)N[C@@H](Cc1ccc(O)cc1)C(=O)O (plate: PM6)	–	2560 (active)	216
CC[C@H](C)[C@H](NC(=O)[C@@H](N)Cc1ccc(O)cc1)C(=O)O (plate: PM8)	6990 (active)	6790 (active)	5950 (active)
NC(N)=NCCC[C@H](NC(=O)[C@@H](N)CCCN=C(N)N)C(=O)O (plate: PM6)	8780 (active)	10100 (active)	9250 (active)
CC(C)C[C@@H](N)C(=O)N[C@H](CC(C)C)C(=O)O (plate: PM8)	0	0	0
CC(NC(=O)C(N)CC(=O)O)C(=O)O (stereo not given) (plate: PM8)	6890 (active)	–	12.2
CC(C)[C@H](NC(=O)[C@@H](N)CC(N)=O)C(=O)O (plate: PM6)	5500 (active)	–	4910 (active)
CC(C)C[C@H](NC(=O)[C@@H](N)C(C)C)C(=O)O (plate: PM7)	7530 (active)	9770 (active)	3160 (active)
C[C@H](N)C(=O)N1CCC[C@H]1C(=O)O (plate: PM6)	10700 (active)	–	717
CC(C)C[C@H](NC(=O)[C@@H](C)N)C(=O)O (plate: PM8)	286	–	0
CC(C)C(N)C(=O)NC(CO)C(=O)O (stereo not given) (plate: PM8)	6900 (active)	9530 (active)	844
CC(C)[C@H](N)C(=O)N[C@@H](CCC(N)=O)C(=O)O (plate: PM8)	–	9290 (active)	1010
CC[C@H](C)[C@H](N)C(=O)N[C@@H](CO)C(=O)O (plate: PM6)	–	6110 (active)	156
N[C@@H](Cc1c[nH]c2ccccc12)C(=O)N[C@@H](Cc1ccc(O)cc1)C(=O)O (plate: PM7)	292	–	–
CSCC[C@H](NC(=O)[C@H](C)N)C(=O)O (plate: PM8)	–	6360 (active)	2300 (active)
CC(C)[C@H](N)C(=O)N[C@@H](CC(=O)O)C(=O)O (plate: PM7)	–	8160 (active)	18
CSCC[C@H](N)C(=O)N[C@@H](CC(=O)O)C(=O)O (plate: PM7)	–	4700 (active)	1590
CSCC[C@H](NC(=O)[C@@H](N)[C@@H](C)O)C(=O)O (plate: PM7)	–	4960 (active)	204
CSCCC(N)C(=O)NC(CCCN=C(N)N)C(=O)O (stereo not given) (plate: PM7)	–	14600 (active)	13000 (active)
N[C@@H](Cc1c[nH]c2ccccc12)C(=O)N[C@@H](CO)C(=O)O (plate: PM7)	–	4810 (active)	106
CC(C)[C@H](N)C(=O)N[C@@H](Cc1ccccc1)C(=O)O (plate: PM8)	–	6560 (active)	3500 (active)
CC(C)C[C@H](N)C(=O)N[C@@H](C)C(=O)O (plate: PM6)	–	9330 (active)	7270 (active)
O=C(O)CC(NC(=O)C1CCCN1)C(=O)O (stereo not given) (plate: PM7)	–	4460 (active)	0
NCC(=O)N[C@H](CC(=O)O)C(=O)O (plate: PM8)	–	0.2	0

Compound	respiration area under curve [1]	respiration area under curve [2]	respiration area under curve [3]
N[C@@H](Cc1ccccc1)C(=O)NCC(=O)NCC(=O)O (plate: PM8)	–	8700 (active)	1300
C[C@@H](NC(=O)CN)C(=O)O (plate: PM8)	–	5060 (active)	0
CCC(C)C(N)C(=O)NC(CC(N)=O)C(=O)O (stereo not given) (plate: PM8)	–	9360 (active)	488
CC[C@H](C)[C@H](NC(=O)CN)C(=O)O (plate: PM8)	–	7100 (active)	1250
CC(C)C[C@H](N)C(=O)N[C@H](C(=O)O)C(C)C (plate: PM7)	–	9910 (active)	9340 (active)
CC[C@H](C)[C@H](NC(=O)[C@@H]1CCCN1)C(=O)O (plate: PM8)	4410 (active)	–	–
N[C@@H](CO)C(=O)N[C@@H](Cc1ccccc1)C(=O)O (plate: PM7)	6220 (active)	–	–
C[C@H](N)C(=O)N[C@@H](CCC(=O)O)C(=O)O (plate: PM6)	6760 (active)	–	–
CSCCC(NC(=O)C(N)C(C)C)C(=O)O (stereo not given) (plate: PM8)	–	4440 (active)	397
CC(C)C[C@H](NC(=O)[C@@H](N)[C@@H](C)O)C(=O)O (plate: PM7)	4760 (active)	–	–
CC(C)C[C@H](N)C(=O)N1CCC[C@H]1C(=O)O (plate: PM8)	5120 (active)	–	–
N[C@@H](Cc1ccc(O)cc1)C(=O)N[C@@H](Cc1ccc(O)cc1)C(=O)O (plate: PM7)	–	7080 (active)	4900 (active)
N[C@@H](CO)C(=O)N[C@@H](Cc1ccc(O)cc1)C(=O)O (plate: PM7)	–	6130 (active)	1890
C[C@H](N)C(=O)N[C@@H](CCC(N)=O)C(=O)O (plate: PM8)	–	11600 (active)	3540 (active)
CC[C@H](C)[C@H](N)C(=O)N[C@@H](CCCN=C(N)N)C(=O)O (plate: PM6)	–	9480 (active)	8420 (active)
CC[C@H](C)[C@H](N)C(=O)N[C@H](C(=O)O)C(C)C (plate: PM6)	2860 (active)	–	–
CC[C@H](C)[C@H](NC(=O)[C@@H](N)CCCN=C(N)N)C(=O)O (plate: PM6)	8150 (active)	–	–
NC(=O)CC[C@H](NC(=O)[C@@H](N)CCCN=C(N)N)C(=O)O (plate: PM6)	–	9850 (active)	9270 (active)
N[C@@H](CCC(=O)O)C(=O)N[C@@H](CCC(=O)O)C(=O)O (plate: PM6)	263	–	–
CC(C)[C@H](N)C(=O)N1CCC[C@H]1C(=O)O (plate: PM8)	–	12700 (active)	0
CC(C)[C@H](NC(=O)[C@@H](N)Cc1ccc(O)cc1)C(=O)O (plate: PM8)	6630 (active)	–	–
O=C(O)CC[C@H](NC(=O)[C@@H]1CCCN1)C(=O)O (plate: PM8)	5380 (active)	–	–
C[C@H](NC(=O)[C@@H]1CCCN1)C(=O)O (plate: PM7)	6110 (active)	–	–
